This is an account of results in PubChem BioAssay (Tox21).

Assay [1] can be described thus: Caspase-3/7 induction in HepG2 cells by small molecules, qHTS assay (AID 1346978). Note: nearly all actives have a fitted effect of over 15% in size. Note: potency is the fitted concentration of half-maximal effect. The essentials:
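Wild-type HepG2 cells (2,000/well) were settled 5 h at 37 C, 5% CO2, then exposed to compounds in DMSO for 17 h. Caspase-3/7 activity was read by luminescence 30 min after adding Caspase-Glo 3/7 reagent at room temperature.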
For orientation: Quantitative high-throughput screening tests each substance at several concentrations.

Assay [2] has as its target Nuclear receptor subfamily 1 group I member 2 (Homo sapiens) (UniProt O75469). In words: Human pregnane X receptor (PXR) small molecule agonists, qHTS assay (AID 1346982). For activation: % is set by controls: 0 for no effect and ±100 for the full control effect. Note: nearly all actives have a fitted effect of over 35% in size. Note: potency is the fitted concentration of half-maximal effect. The essentials:
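PXR-Luc HepG2 reporter cells (CYP3A4-driven luciferase) in 5% charcoal-stripped FBS medium, plated 5 h before compound addition, then treated 24 h at 37C. Luciferase read by ONE-Glo luminescence after 30 min at room temperature.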

For assay [3], the target named is Nuclear receptor subfamily 1 group I member 2 (Rattus norvegicus) (UniProt Q9R1A7). In words: Rat pregnane X receptor (rPXR) activation by small molecules, qHTS assay (AID 1346983). For max activation: % is set by controls: 0 for no effect and ±100 for the full control effect. Note: nearly all actives have a fitted effect of over 20% in size. Note: potency is the fitted concentration of half-maximal effect. The settings on record: rPXR luciferase reporter cells, One-Glo luminescence, 24 h; max activation: stronger effect = higher value. The essentials:
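Cell-based rPXR luciferase reporter assay, 2,000 cells per well, rested 5hr at 37 C before compound addition in DMSO, then 24 hr at 37 C. One-Glo reagent was added and luminescence read after 30 min at room temperature.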

The target in assay [4] is Nuclear receptor subfamily 1 group I member 2 (Homo sapiens) (UniProt O75469). In words: CYP3A4 induction through human pregnane X receptor (PXR) by small molecules, qHTS assay (AID 1346984). Note: % is set by controls: 0 for no effect and ±100 for the full control effect; nearly all actives have a fitted effect of over 40% in size. The essentials:
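DPX-2 HepG2 cells carrying a PXR response element and CYP3A4-promoter luciferase construct, treated with compounds 24 hr at 37C. Then P450-Glo CYP3A4 Luciferin-IPA substrate (3uM final) for 3 hr at 37C, One-Glo added, luminescence read.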

Assay [5] can be described thus: Caspase-3/7 induction in CHO-K1 cells by small molecules, qHTS assay (AID 1346980). Note: nearly all actives have a fitted effect of over 15% in size. Note: potency is the fitted concentration of half-maximal effect. The essentials:
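Wild-type cells were seeded at 1,500 per well and settled 5 hr at 37 C, 5% CO2, then exposed to DMSO-dissolved compounds for 17 hr. Caspase-Glo 3/7 reagent was added, and luminescence was read after 30min at room temperature.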

Assay [6] can be described thus: Caspase-3/7 induction in HepG2 cells by small molecules, qHTS cell viability counter screen (AID 1346981). Note: nearly all actives have a fitted effect of over 30% in size. Note: potency is the fitted concentration of half-maximal effect. The essentials:
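Wild-type HepG2 cells, 2,000/well, settled 5 hr at 37 C, 5% CO2 before compound addition. Viability read by CellTiter-Fluor fluorescence, reagent added after 16 hr compound exposure, then 1 hr at 37C, in the same wells as the caspase read.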

Assay [7] addresses Cytochrome P450 2D6 (Homo sapiens) (UniProt P10635). In words: Cytochrome P450 Family 2 Subfamily D Member 6 (CYP2D6) small molecule antagonists: luciferase reporter qHTS assay (AID 1671196). Note: nearly all actives have a fitted effect of over 50% in size. Note: potency is the fitted concentration of half-maximal effect. The essentials:
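Cell-free P450-Glo system: CYP2D6 with proluciferin substrate was pre-incubated with compound for 10 min, then reacted with NADPH regeneration for 1 h at room temperature. Luciferin product was detected after 20 min, and data were reported as relative luminescence units.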
Background: In a reporter assay the amount or activity of a reporter protein is the signal.

The nature of assay [8]: Caspase-3/7 induction in CHO-K1 cells by small molecules, qHTS cell viability counter screen (AID 1346979). Note: potency is the fitted concentration of half-maximal effect; nearly all actives have a fitted effect of over 35% in size. The essentials:
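Viability readout by fluorescence (CellTiter-Fluor) on wild-type CHO-K1 cells exposed for 16hr at 37C and 5% CO2 to compounds delivered in DMSO; reagent incubated 1hr before reading.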

Results filed as inconclusive are left out. Calls of active or inactive are those of the source. Calls come from the whole dose curve; as a rule, active = well fitted curve in the direction sought with a large enough effect in the repeat runs; inconclusive = weak or mixed curves; inactive = no such curve, though single readings can be large; an effect the other way counts as inactive or inconclusive.

Sequence of Cytochrome P450 2D6 (Homo sapiens) (P10635 whole entry, looked up): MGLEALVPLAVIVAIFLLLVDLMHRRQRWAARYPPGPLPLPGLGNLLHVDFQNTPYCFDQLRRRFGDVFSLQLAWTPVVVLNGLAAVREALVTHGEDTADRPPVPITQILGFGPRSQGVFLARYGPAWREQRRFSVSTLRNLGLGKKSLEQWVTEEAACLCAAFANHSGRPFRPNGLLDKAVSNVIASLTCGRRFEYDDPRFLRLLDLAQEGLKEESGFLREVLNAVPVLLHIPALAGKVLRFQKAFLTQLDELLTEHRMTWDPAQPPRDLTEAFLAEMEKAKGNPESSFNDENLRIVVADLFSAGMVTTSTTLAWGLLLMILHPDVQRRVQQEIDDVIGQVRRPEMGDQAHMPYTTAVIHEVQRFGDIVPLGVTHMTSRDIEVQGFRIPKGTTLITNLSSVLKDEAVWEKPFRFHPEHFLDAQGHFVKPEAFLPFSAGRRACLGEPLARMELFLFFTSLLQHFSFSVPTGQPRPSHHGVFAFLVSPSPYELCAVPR
Sequence of Nuclear receptor subfamily 1 group I member 2 (Rattus norvegicus) (Q9R1A7 whole entry, looked up): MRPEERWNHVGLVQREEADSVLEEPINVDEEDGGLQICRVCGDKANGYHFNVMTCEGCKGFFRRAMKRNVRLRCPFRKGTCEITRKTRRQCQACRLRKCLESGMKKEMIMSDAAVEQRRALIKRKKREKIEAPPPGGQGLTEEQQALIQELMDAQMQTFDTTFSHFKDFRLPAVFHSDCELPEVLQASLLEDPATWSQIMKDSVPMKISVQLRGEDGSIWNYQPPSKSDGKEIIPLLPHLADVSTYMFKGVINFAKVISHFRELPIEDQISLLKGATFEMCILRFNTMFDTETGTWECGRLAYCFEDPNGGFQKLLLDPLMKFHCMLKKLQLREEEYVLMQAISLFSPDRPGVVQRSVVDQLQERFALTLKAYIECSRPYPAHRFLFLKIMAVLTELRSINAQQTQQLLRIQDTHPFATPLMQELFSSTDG
Sequence of Nuclear receptor subfamily 1 group I member 2 (Homo sapiens) (O75469 whole entry, looked up): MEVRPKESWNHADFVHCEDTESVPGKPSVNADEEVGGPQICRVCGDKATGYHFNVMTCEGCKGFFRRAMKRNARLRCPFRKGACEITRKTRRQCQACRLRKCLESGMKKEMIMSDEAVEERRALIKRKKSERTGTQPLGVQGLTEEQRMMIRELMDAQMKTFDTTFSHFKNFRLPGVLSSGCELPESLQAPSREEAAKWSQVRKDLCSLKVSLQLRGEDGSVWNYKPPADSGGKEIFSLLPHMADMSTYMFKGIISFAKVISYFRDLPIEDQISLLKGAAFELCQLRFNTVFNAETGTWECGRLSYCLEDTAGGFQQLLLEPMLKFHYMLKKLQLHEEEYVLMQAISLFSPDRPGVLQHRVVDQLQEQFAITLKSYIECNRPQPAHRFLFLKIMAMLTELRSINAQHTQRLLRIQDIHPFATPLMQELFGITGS

In the case of `CC[C@@]1(O)C(=O)OCc2c1cc1n(c2=O)Cc2cc3c(CN(C)C)c(O)ccc3nc2-1`, the Potency in assay [1] was 4.22 µM (active). Moreover, the Potency entry in assay [2] and in assay [4] was “inactive” in each case. The max activation in assay [3] is -5.54% (inactive).
Take `Cc1ccc(-n2nc(C(C)(C)C)cc2NC(=O)Nc2ccc(OCCN3CCOCC3)c3ccccc23)cc1`: the Potency result in assay [1], in assay [5] and in assay [6] was “inactive” each time. Further, the Potency in assay [2] was 23.7 µM (active); in assay [7] it was 15.5 µM (active).
As to `CCCC(C)c1ccccc1O` (configuration not stated), the Potency result in assay [5], in assay [6], in assay [2] and in assay [7] was “inactive” in each case.
In the case of `CCCCC(CC)COP(=O)(O)OCC(CC)CCCC` (configuration not stated), the Potency entry in assay [1], in assay [5] and in assay [6] was “inactive” each time. Further, the Potency in assay [7] is 50.2 µM (active).
As to `CCN(CC)CCCC(C)Nc1c2ccc(Cl)cc2nc2ccc(OC)cc12` (configuration not stated), the Potency in assay [1] is 29.8 µM (active). The Potency result in assay [4] was “inactive”.
`CC(C)c1ccc2c(c1)CC[C@H]1[C@](C)(CN)CCC[C@]21C`: the Potency is 19.3 µM (active) in assay [2] and 1.26 µM (active) in assay [7].
In the case of `CCC(CN)=C(c1ccccc1)c1ccccc1`, the Potency result in assay [1], in assay [5] and in assay [6] was “inactive” in each case. Further, the Potency in assay [7] was 4.36 µM (active).
`CCC(Cl)C(Cl)C(Cl)CC(Cl)C(Cl)C(C)Cl` (configuration not stated): the Potency result in assay [1], in assay [5] and in assay [6] was “inactive” throughout. In addition, the Potency was 21.7 µM (active) in assay [2] and 35.6 µM (active) in assay [7].
Take `CN(C)[C@@H]1C(=O)C(C(N)=O)=C(O)[C@@]2(O)C(=O)C3=C(O)c4c(O)cccc4C[C@H]3C[C@@H]12`: the Potency entry in assay [1], in assay [5], in assay [6], in assay [2] and in assay [7] was “inactive” in each case.
In the case of `c1cc(C(c2ccc(OCC3CO3)cc2)c2ccc(OCC3CO3)cc2)ccc1OCC1CO1` (configuration not stated), the Potency entry in assay [1] and in assay [7] was “inactive” throughout. Moreover, the Potency in assay [8] is 61.1 µM (active); in assay [2], 27.3 µM (active).
Regarding `CCOc1ccc2nc3cc(N)ccc3c(N)c2c1`, the Potency result in assay [1], in assay [5], in assay [2] and in assay [4] was “inactive” throughout. In addition, the max activation in assay [3] was 1.69% (inactive). In addition, the Potency in assay [7] is 15.5 µM (active).
`N/C(=N\N=C\c1ccc(Cl)cc1)N/N=C/c1ccc(Cl)cc1`: the Potency entry in assay [1], in assay [5] and in assay [4] was “inactive” throughout. Moreover, the Potency in assay [2] is 11.9 µM (active). Further, in assay [3], the max activation was -3.26% (inactive).
Turning to `OCCN(CCO)c1nc(N2CCCCC2)c2nc(N(CCO)CCO)nc(N3CCCCC3)c2n1`, the Potency entry in assay [1] and in assay [5] was “inactive” throughout. For the same compound, in assay [7], the Potency was 9.77 µM (active).
Regarding `CCOC(=O)O[C@H](C)OC(=O)c1ccc2c(c1)cc(C(=O)NC1CCN(C(C)C)CC1)n2Cc1cc(-c2ccc(Cl)s2)on1`, the Potency in assay [1] is 45.4 µM (active); in assay [8], 14.3 µM (active); in assay [6] it was 50.9 µM (active); in assay [7] it was 37.3 µM (active). The Potency result in assay [2] is “inactive”.
For the compound `CCCCCCCCCCCCCCCCCC[N+](C)(C)Cc1ccccc1`, the Potency in assay [8] was 4.9 µM (active); in assay [6] it was 55 µM (active); in assay [7], 0.18 µM (active). The Potency entry in assay [5] is “inactive”.
For the compound `O=CC=C(c1ccccc1)c1ccccc1`, the Potency entry in assay [1] was “inactive”. The Potency was 54.9 µM (active) in assay [8] and 69.1 µM (active) in assay [2].
`C[C@@H]1C[C@H]2[C@@H]3CCC4=CC(=O)C=C[C@]4(C)[C@@]3(Cl)[C@@H](O)C[C@]2(C)[C@@]1(OC(=O)c1ccco1)C(=O)CCl`: the Potency was 23.7 µM (active) in assay [8], 26.6 µM (active) in assay [2], 2 µM (active) in assay [3] and 3.89 µM (active) in assay [7]. In assay [4], the Potency result is “inactive”.
Take `Cc1ccc(O)c2ncccc12`: the values for the Potency in assay [8] and in assay [2] were 5.31 µM (active) and 3.35 µM (active), respectively. In addition, the Potency result in assay [5], in assay [6], in assay [4] and in assay [7] was “inactive” throughout. The max activation in assay [3] is -0.8% (inactive).
For the compound `Cc1cc(=O)oc2cc(N(C)C)ccc12`, the Potency entry in assay [1] and in assay [5] was “inactive” throughout.
Turning to `CCOc1nc2cccc(C(=O)OC(C)OC(=O)OC3CCCCC3)c2n1Cc1ccc(-c2ccccc2-c2nn[nH]n2)cc1` (configuration not stated), the Potency was 34.3 µM (active) in assay [8], 43.2 µM (active) in assay [5] and 24.3 µM (active) in assay [2].
For the compound `O=C1Cc2cc(CCN3CCN(c4nsc5ccccc45)CC3)c(Cl)cc2N1`, the Potency entry in assay [1], in assay [5], in assay [6] and in assay [7] was “inactive” throughout. Besides, the max activation in assay [3] is -10.8% (inactive).
With `OC1(c2ccc(Cl)c(C(F)(F)F)c2)CCN(CCCC(c2ccc(F)cc2)c2ccc(F)cc2)CC1`, the Potency is 13.3 µM (active) in assay [1], 13.3 µM (active) in assay [8], 18.8 µM (active) in assay [6] and 4.9 µM (active) in assay [7]. Also, the Potency result in assay [2] was “inactive”.
